MITF inhib – inhibitors of MITF, primary screen, MITF inhibitor project, cell-based, luminescence; TRPM1 promoter luciferase, 24 h; inhibition, % (no concentration beside the values); actives 0.28% (n = 37,000); AID 2240, 2010; in the data active means inhibition above about 85%; inconclusive means no clear call, values can overlap the other calls; inactive means below about 68%;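 further: human melanocyte line stably carrying TRPM1 promoter luciferase reporter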
Shh pathway inh – Hedgehog pathway signaling inhibitors, primary screen, luminescence, Shh-LIGHT2 cells, Gli-luciferase. Shh-LIGHT2 Gli-luciferase reporter, 30 h. inhibition, % (test concentration not listed). actives 2.1% (n = 22,000). AID 2313, 2010;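 active means mean inhibition across valid replicates above about 65%, limit read from the data; inconclusive means mean under the limit, yet half or more replicates past it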;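 further: pathway switched on by Shh-conditioned medium diluted 1 in 25 in low serum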
NOMO-1 viab – NOMO-1 AML cell viability reduction, primary screen, STK33 inhibitor project, CellTiter-Glo luminescence; NOMO-1 AML viability, 72 h; inhibition, % (concentration not given with the values); actives 7.5% (n = 37,000); in the data active means inhibition above about 80%; inconclusive means no clear call, values can overlap the other calls
* hit, by the source's call; ? = inconclusive; . = not tested or not shown. Most compounds without a hit are left out; they make up all but 7.8% or so of the library.

SMILES	MITF inhib	Shh pathway inh	NOMO-1 viab
C[C@@H]1CN([C@@H](C)CO)C(=O)Cc2cc(NC(=O)CCCCCC(=O)Nc3ccccc3N)ccc2O[C@@H]1CN(C)Cc1ccc(-c2ccccc2)cc1	56	.	142*
COc1ccc(S(=O)(=O)Nc2ccc3c(c2)CC(=O)N([C@@H](C)CO)C[C@H](C)[C@H](CN(C)Cc2ccc(Cl)c(Cl)c2)O3)cc1	10	39	105*
O=[N+]([O-])c1nn(-c2ccccc2)n(O)c1=NCc1ccco1	-23	.	34
C[C@@H]1CN([C@H](C)CO)C(=O)Cc2cc(NC(=O)c3ccncc3)ccc2O[C@@H]1CN(C)Cc1ccc2c(c1)OCO2	-8	-1	-1
CCCCCCCCC[C@@H](O)CC(=O)CCc1ccc(O)c(OC)c1	2	-13	92*
C[C@@H]1CCCCO[C@H](CN(C)C(=O)Nc2ccc3c(c2)OCO3)[C@@H](C)CN([C@H](C)CO)C(=O)c2cc(NC(=O)c3ccccc3)ccc2O1	-6	4	4
C[C@@H]1CN([C@@H](C)CO)C(=O)c2cccc(NC(=O)CCCCCC(=O)Nc3ccccc3N)c2O[C@H]1CN(C)CC1CCCCC1	64	.	138*
C[C@@H]1CN([C@H](C)CO)C(=O)c2cc(NC(=O)CCC(F)(F)F)ccc2O[C@H]1CN(C)Cc1ccc(Oc2ccccc2)cc1	16	.	85*
C=C1CC[C@@H](O)[C@]2(C)C[C@H]3OC(=O)C(=C)[C@H]3CC12 (some centres not stated)	38	30	104*
COc1ccc(NC(=O)N(C)C[C@H]2Oc3c(NC(=O)Nc4ccc(C(F)(F)F)cc4)cccc3C(=O)N([C@@H](C)CO)C[C@@H]2C)cc1	-13	28	42
Cc1ccc(S(=O)(=O)Nc2cccc3c2O[C@@H](CN(C)Cc2ccc(C(F)(F)F)cc2)[C@@H](C)CN([C@H](C)CO)C3=O)cc1	22	13	90*
C[C@@H]1CCCCO[C@@H](CN(C)Cc2ccccc2)[C@@H](C)CN([C@H](C)CO)C(=O)c2cc(NC(=O)Nc3ccc(F)cc3)ccc2O1	31	.	46
COc1cccc(C=C2C(=O)c3ccccc3C2=O)c1OC(C)C	9	6	104*
CCOC(=O)c1c(NC(=O)c2nc3ncccn3n2)sc2c1CCC(CC)C2 (configuration not stated)	13	-22	-4
COc1ccc(S(=O)(=O)Nc2ccc3c(c2)CC(=O)N([C@H](C)CO)C[C@@H](C)[C@@H](CN(C)Cc2ccc(Cl)c(Cl)c2)O3)cc1	-6	31	114*
C[C@H](CO)N1C[C@H](C)[C@@H](CN(C)S(=O)(=O)c2cccs2)Oc2c(NC(=O)c3ccc(-c4nccs4)cc3)cccc2C1=O	-12	40	7
O=C(c1ccc(Oc2ccccc2)cc1)c1coc2ccc(O)cc12	63	-49	139*
CC(Oc1ccc(Cl)cc1Cl)C(=O)Nc1cccc(-c2nnc(-c3ccccc3)o2)c1 (configuration not stated)	-51	.	35
C[C@H](CO)N1C[C@H](C)[C@H](CN(C)C(=O)Nc2cccc3ccccc23)Oc2ccc(NS(=O)(=O)c3cn(C)cn3)cc2C1=O	4	.	-9
C[C@H](CO)N1C[C@H](C)[C@H](CN(C)Cc2ccc(C(=O)O)cc2)Oc2c(NS(=O)(=O)c3cccs3)cccc2C1=O	3	-35	10
C[C@H](CO)N1C[C@H](C)[C@@H](CN(C)S(=O)(=O)c2ccc(Cl)cc2)Oc2c(NC(=O)Nc3ccc(C(F)(F)F)cc3)cccc2C1=O	2	20	53
CC(C)NC(=O)N(C)C[C@H]1Oc2ccc(N(C)C)cc2C(=O)N([C@@H](C)CO)C[C@@H]1C	-3	-37	0
CC(C)NC(=O)N(C)C[C@@H]1Oc2ccc(NS(=O)(=O)c3ccccc3)cc2CC(=O)N([C@H](C)CO)C[C@H]1C	2	-18	2
C[C@@H]1CN([C@H](C)CO)C(=O)c2cc(NC(=O)Cc3cn(C)c4ccccc34)ccc2O[C@H]1CN(C)C(=O)Nc1cccc2ccccc12	14	.	8
CS(=O)(=O)N(CC(=O)Nc1ccccc1)c1cccc(F)c1	-1	.	-2
SMILES	MITF inhib	Shh pathway inh	NOMO-1 viab
Cc1ccc(Cn2nc(C)cc2C(=O)Nc2ccc(C)cc2)cc1	-57	-23	40
CCCCN1C(=O)[C@H]2Cc3c([nH]c4ccccc34)[C@H](c3ccc(OC)cc3)N2C1=O	-5	79*	52
Cc1ccc(S(=O)(=O)c2ccc(C)cc2)cc1	5	7	-2
Cc1nc(CSc2nc3[nH]ncc3c(=O)n2-c2ccccc2)cs1	-6	.	6
CCc1ccc(C(Nc2ccccn2)c2cc(Cl)c3cccnc3c2O)cc1 (configuration not stated)	?	.	123*
C[C@H]1CN([C@@H](C)CO)C(=O)c2cc(NC(=O)Cc3cn(C)c4ccccc34)ccc2O[C@@H]1CN(C)Cc1ccc(Oc2ccccc2)cc1	25	.	94*
Nc1ccc(C(=O)NCC2CCCN3CCCCC23)cc1 (configuration not stated)	-9	-14	15
COC(=O)c1c(C)cc2c(c(C)c1=O)OC1(C2)C(C)CCC2C(C)(C)OC(=O)C=CC21C (configuration not stated)	44	-51	107*
C[C@@H]1CN([C@@H](C)CO)C(=O)c2cccc(NC(=O)Nc3ccccc3)c2O[C@@H]1CN(C)S(=O)(=O)c1ccc(F)cc1	21	-36	61
C[C@@H]1CCCCO[C@H](CN(C)C(=O)Nc2ccccc2)[C@@H](C)CN([C@H](C)CO)C(=O)c2cc(NS(=O)(=O)c3cccs3)ccc2O1	13	-8	9
C[C@H](CO)N1C[C@H](C)[C@@H](CN(C)Cc2ccc(C(=O)O)cc2)Oc2ccc(NC(=O)Nc3cccc4ccccc34)cc2C1=O	9	-10	-3
C=CCNC(=O)COc1ccc(Cl)cc1Cl	-33	-56	115*
C[C@@H]1CN([C@H](C)CO)C(=O)c2cc(NC(=O)Nc3ccc(C(F)(F)F)cc3)ccc2O[C@H]1CN(C)Cc1ccccc1	-13	10	76
CCCCC[C@H](CC(=O)NO)C(=O)N[C@H](C(=O)N1CCC[C@H]1CO)C(C)C	20	-8	107*
C[C@H]1CN([C@@H](C)CO)C(=O)Cc2cc(NC(=O)CCC(F)(F)F)ccc2O[C@H]1CN(C)Cc1ccc(-c2ccccc2)cc1	-2	16	31
COc1ccccc1NC(=O)CN(c1ccc(F)c(Cl)c1)S(C)(=O)=O	-8	.	-1
CC1(C)CCc2cc(-c3ccn(S(=O)(=O)c4ccc(Cl)cc4)n3)ccc2O1	14	26	68
C=C(C)[C@@H]1CC[C@]2(C(=O)O)CC[C@]3(C)[C@H](CCC4[C@@]5(C)CCC(=O)C(C)(C)C5C(O)C[C@]43C)C12 (some centres not stated)	38	-21	104*
CCc1cc(C)cc(OCCn2cc(C=C3C(=O)NC(=O)NC3=O)c3ccccc32)c1	47	-1	122*
COc1ccc(OCC(=O)Nc2ccc(C)cc2[N+](=O)[O-])cc1	-28	.	-17
Cn1nc(-c2ccc(OCC(=O)Nc3cccnc3)cc2)c2ccccc2c1=O	-20	.	63
Cc1ccc(S(=O)(=O)Nc2ccc3c(c2)CC(=O)N([C@@H](C)CO)C[C@H](C)[C@H](CN(C)Cc2ccc(Cl)c(Cl)c2)O3)cc1	5	-33	71
C=C1CC[C@H]2[C@@](C)(CCC[C@@]2(C)C(=O)O)[C@@H]1CCC(C)CCO (some centres not stated)	-6	2	17
COc1ccc(NC(=O)N(C)C[C@@H]2Oc3ccc(NS(=O)(=O)c4ccc(Cl)cc4)cc3CC(=O)N([C@@H](C)CO)C[C@@H]2C)cc1	12	-13	6
O=C(COc1ccc(Cl)cc1)Nc1ncccn1	-52	.	-3

Screening results (PubChem)
